Source: PubChem BioAssay AID485364 (National Center for Advancing Translational Sciences (NCATS), 2010)
About 11,000 (3.1%) of roughly 360,000 compounds were called active. Where a call stands in place of a potency, no number is given. About 4% were inconclusive and are not listed. Calls come from the whole dose curve; as a rule, active = well fitted inhibition curve with a large enough effect; inconclusive = small, poorly fitted or top-dose-only effect; inactive = no such curve, though single readings can be large or run the other way. The sample as a whole holds a higher share of actives than the screen did.

Target: Schistosoma mansoni thioredoxin glutathione reductase (TGR) (UniProt Q962Y6)
Assay: qHTS Assay for the Inhibitors of Schistosoma Mansoni Peroxiredoxins; note: nearly all actives have a fitted effect of over 60% in size
Conditions: purified TGR, DTNB reduction, TNB absorbance 405 nm; series mostly up to 114 µM
In short: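 First, TGR (20 nM dispensed) and NADPH were mixed with compound. Second, a 15 min room-temperature incubation followed. Third, further NADPH and then DTNB were added to start the reaction. Finally, TNB absorbance was monitored kinetically.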
Potency is the fitted concentration of half-maximal effect.

Row | SMILES | Potency
1 | Nc1ccccc1SC(C[N+](=O)[O-])c1ccccc1 (stereo not given) | 17.8 µM (active)
2 | CC(C)(C)C1C/C(=C/c2ccco2)C(=O)/C(=C/c2ccco2)C1 (stereo not given) | 39.8 µM (active)
3 | O=C(CC1N=C2c3ccccc3N=C(SCc3ccc(F)cc3)N2C1=O)NCc1cccs1 (stereo not given) | inactive
4 | CCCCn1c(N)c(N(CC)C(=O)c2ccc(N(C)S(=O)(=O)c3ccc(C)cc3)cc2)c(=O)[nH]c1=O | inactive
5 | Cc1ccccc1CNC(=O)C(=O)NCC(c1cccs1)S(=O)(=O)c1cccs1 (stereo not given) | 25.1 µM (active)
6 | C=Cn1c(C(=O)O)ccc1-c1ccc(OC)cc1 | inactive
7 | O=c1c2ccccc2oc2nc(C3CCCCC3)n(Cc3ccco3)c(=O)c12 | inactive
8 | COc1ccc(C2CC(=O)N(Cc3ccccc3C)c3c2c(C)nn3-c2nc(C)cc(C)n2)c(OC)c1 (stereo not given) | inactive
9 | O=C(CSc1nnc(-c2c[nH]c3ccccc23)n1-c1ccc(F)cc1)NCc1ccco1 | inactive
10 | COc1ccc(Cl)cc1NC(=O)CCC(=O)c1ccc(C)cc1 | inactive
11 | C=CCc1c(C)nc2cc(-c3ccccc3)[nH]n2c1=O | inactive
12 | Cc1ccc(CNC(=O)CCS(=O)(=O)c2ccc3c(c2)CC(C)N3C(=O)C2CC2)o1 (stereo not given) | 44.7 µM (active)
13 | COc1ccc(C(=O)c2c3ccc([N+](=O)[O-])cc3[n+]([O-])n2CCCN)cc1 | 25.1 µM (active)
14 | CC(=O)N1CCN(CC(C)(C)NS(=O)(=O)c2ccc(C)cc2)CC1 | inactive
15 | COc1ccc(-c2nc3ccccc3c(=O)n2CCc2ccc(O)cc2)cc1 | inactive
16 | O=C(NCCCO)c1nn(-c2ccc(Cl)cc2)nc1CO | inactive
17 | Cc1ccc2nc(SCC(=O)Nc3cccc4ccccc34)nc(=O)n2c1 | inactive
18 | Cc1oc2ccc(O)c(CN3CCOCC3)c2c1C(=O)Nc1cccc(Cl)c1C | inactive
19 | Cc1ccc(-c2noc(-c3nnn(-c4cccc(C(F)(F)F)c4)c3N)n2)cc1 | inactive
20 | COc1ccc(-c2c(C)c3ccc(O)c(CN4CCN(C)CC4)c3oc2=O)cc1OC | inactive
21 | CCc1ccccc1N(C)C(=O)C1CCCN(c2ncnc3onc(-c4ccc(F)cc4)c23)C1 (stereo not given) | inactive
22 | O=C(Cc1ccc(S(=O)(=O)N2CCCC2)s1)NC1CCCCCC1 | inactive
23 | Cc1ccc(C2=C/C(=C\c3cccnc3)C(=O)O2)cc1 | inactive
24 | CCOC(=O)COc1cc(OCC(=O)OCC)c2c(=O)cc(-c3ccccc3)oc2c1 | inactive
25 | CC(C)c1ccc(S(=O)(=O)N2CCN(C(C)C(=O)NC3CCCC3)CC2)cc1 (stereo not given) | inactive

Row | SMILES | Potency
26 | COc1ccc(C(=O)NC(=S)NC2CCCCC2)cc1 | 1.41 µM (active)
27 | CCOC(=O)N1CCN(C(c2cccnc2)c2ccc3cccnc3c2O)CC1 (stereo not given) | 0.316 µM (active)
28 | Cc1ccc(Nc2c(-c3ccc(N(C)C)cc3)nc3nc[nH]n23)cc1 | inactive
29 | COc1ccccc1/C=C/C1=NC(=C\N(C)C)/C(=O)O1 | inactive
30 | O=C(CN1CCN(S(=O)(=O)/C=C/c2ccccc2)CC1)NC(=O)NCc1ccco1 | 28.2 µM (active)
31 | CCCSc1ncc(Cl)c(C(=O)Nc2c(C(=O)Nc3ccccc3)oc3ccccc23)n1 | inactive
32 | Cn1cncc1COC(=O)c1ccc(Cl)cc1 | inactive
33 | O=C(CSc1nnnn1-c1ccccc1)NCc1ccco1 | 79.4 µM (active)
34 | Cc1ccc(-n2c(SCC(=O)c3ccccc3)nc3c([nH]c4ccccc43)c2=O)cc1 | inactive
35 | CC1Cc2cc(S(=O)(=O)CCC(=O)NCc3ccc(Cl)cc3)ccc2N1C(=O)C1CC1 (stereo not given) | inactive
36 | O=C(CSc1nnc2scc(-c3ccc(F)cc3)n12)NCc1ccco1 | inactive
37 | CCN(CC)C(CNC(=O)CSc1nnnn1-c1cccc(F)c1)c1ccco1 (stereo not given) | inactive
38 | O=C(N/N=C/c1ccc(Br)o1)c1cncc(Br)c1 | inactive
39 | COc1ccccc1CCNC(=O)C(=O)NCCC1CCCCN1S(=O)(=O)c1cccs1 (stereo not given) | inactive
40 | Cn1c(C(=O)N2CCC(C(=O)N3CCN(c4ccccc4)CC3)CC2)cc2sccc21 | inactive
41 | O=C(CSc1oc(-c2ccccc2)nc1S(=O)(=O)c1ccc(Br)cc1)NC1CCCCC1 | inactive
42 | COc1ccc(-c2noc(CSc3nc(C)cc(=O)[nH]3)n2)cc1OC | inactive
43 | Cc1ccc(N2C(=O)C3C4C=CC(CC4)C3C2=O)cc1Cl (stereo not given) | 25.1 µM (active)
44 | COc1ccc(Cl)cc1NC(=O)CSc1nc(=O)[nH]c2c1CCCC2 | inactive
45 | Cc1oc(-c2ccccc2F)nc1CS(=O)(=O)CC(=O)NCCCN(C)C1CCCCC1 | inactive
46 | COC(=O)c1ccc(CN2CCN(CCCc3ccccc3)C(CCO)C2)cc1 (stereo not given) | inactive
47 | CC(C)C(=O)NCC(c1cccs1)S(=O)(=O)c1ccc(F)cc1 (stereo not given) | inactive
48 | COc1cc(NS(=O)(=O)c2ccc(NC(=S)NC(=O)c3ccccc3)cc2)nc(OC)n1 | 20 µM (active)
49 | COc1ccccc1CNC(=O)C(=O)NCC(c1cccs1)S(=O)(=O)c1cccs1 (stereo not given) | 25.1 µM (active)
50 | Cc1ccc(N2C(=O)C3C4C=CC(CC4)C3C2=O)cc1Br (stereo not given) | inactive

Row | SMILES | Potency
51 | Cc1cc(OC(=O)c2ccc(Cl)cc2)cc(=O)n1C | 44.7 µM (active)
52 | CCn1cc(C(=O)N2CCN(c3cc(C)ccc3C)CC2)c(=O)c2cc(S(=O)(=O)N(C)C3CCCCC3)ccc21 | inactive
53 | O=C(NC(=S)Nc1cccc2c(O)cccc12)c1cccc(Br)c1 | inactive
54 | NS(=O)(=O)c1ccc(NC(=S)Nc2ccc(Br)c(Cl)c2)cc1 | inactive
55 | NC(=O)CCN1CCN(S(=O)(=O)/C=C/c2ccccc2)CC1 | inactive
56 | Cc1ccc(S(=O)(=O)NCC(C)NS(C)(=O)=O)cc1 (stereo not given) | inactive
57 | Cc1ccc2nc(SCC(=O)N3CCN(c4ccccc4)CC3)nc(=O)n2c1 | 50.1 µM (active)
58 | O=C(Nc1ccc(OC(F)(F)F)cc1)C1CCCN(S(=O)(=O)c2ccc(Br)s2)C1 (stereo not given) | inactive
59 | Cc1ccc2nc(SCC(=O)N3CC(C)OC(C)C3)nc(=O)n2c1 (stereo not given) | inactive
60 | COc1ccccc1OCC(=O)Nc1ccccc1C(=O)NC1CC1 | inactive
61 | Cc1ccc(Oc2c(C(F)(F)F)oc3c(CN4CCCCC4)c(O)ccc3c2=O)cc1 | inactive
62 | CCOc1ccc(S(=O)(=O)c2cn(Cc3ccc(OC)cc3)c3ccc(F)cc3c2=O)cc1 | inactive
63 | COC(=O)C1=C(O)/C(=C/c2ccc(OCC(=O)Nc3ccccc3)cc2)N=C1C | inactive
64 | CC(CNC(=O)c1nnc(Cc2cccc(F)c2)o1)c1ccccc1 (stereo not given) | inactive
65 | Cc1ccccc1NC(=O)c1cc2c([nH]c1=O)CC(C)(C)CC2=O | inactive
66 | COc1cc(NS(=O)(=O)c2ccc(NC(=S)NC(=O)c3ccc(Br)cc3)cc2)ncn1 | 17.8 µM (active)
67 | CCOc1ccc(C(=O)CCC(=O)Nc2ccncc2)cc1 | inactive
68 | CN(Cc1ccccc1)C(=O)c1cn(C)c2ccc(S(=O)(=O)N(C)C3CCCCC3)cc2c1=O | inactive
69 | CC(C(=O)NC1CCCC1)N1CCN(S(=O)(=O)c2ccccc2Cl)CC1 (stereo not given) | 35.5 µM (active)
70 | Cc1ccc(NC(=O)NC(C)c2c(-n3cccc3)sc(C)c2C)c(C)c1 (stereo not given) | inactive
71 | Cc1ccc(N2C(=O)CC(Nc3cccc4ccccc34)C2=O)cc1 (stereo not given) | 22.4 µM (active)
72 | CCCCOc1ccc(C(C)(O)CCN2CCOCC2)cc1 (stereo not given) | inactive
73 | CCc1ccc(N2C(=O)CN(S(=O)(=O)CC)CC2(C)C(=O)NC2CCCCC2)cc1 (stereo not given) | inactive
74 | CC(NC(=O)CCc1cn(Cc2ccccc2Cl)c2ccccc12)c1ccccc1 (stereo not given) | inactive
75 | CCOC(=O)c1c(C)oc2nc(C)nc(N3CCN(c4ccc(OC)cc4)CC3)c12 | inactive

Row | SMILES | Potency
76 | Cc1ccc(OCC(=O)Nc2ccccc2C(=O)NC2CC2)cc1 | inactive
77 | CCn1cc2nc(SCc3ccccc3Cl)n(CCc3ccccc3)c(=O)c2n1 | inactive
78 | CCC(C)NC(=O)Cn1c(=O)n(-c2ccc(Cl)cc2)c(=O)c2c3c(sc21)CCCC3 (stereo not given) | inactive
79 | CSc1ncc(Cl)c(C(=O)Nc2ccc(S(=O)(=O)N3CCCC(C)C3)cc2)n1 (stereo not given) | inactive
80 | O=C(NC(=S)NC1CCCCC1)c1ccc(Cl)cc1 | inactive
81 | O=C1CCCCC1C(=O)c1ccccc1 (stereo not given) | inactive
82 | CCc1ccccc1NC(=O)CSc1nnc(-c2ccccc2)c(-c2ccccc2)n1 | inactive
83 | CCOc1ccc(-c2cc3c(=O)n(CC(=O)NCc4ccc(OC)cc4)ccn3n2)cc1 | inactive
84 | CSCC(NS(=O)(=O)c1ccc(C)cc1)C(=O)O (stereo not given) | inactive
85 | COc1ccccc1NC(=O)c1cc(Cl)nnc1Cl | inactive
86 | O=C(Nc1ccccc1F)C(c1ccccc1)N1Cc2ccccc2C1=O (stereo not given) | inactive
87 | Cc1c(Cl)cccc1NC(=O)Cn1cc(C(=O)c2cccs2)c2ccccc21 | inactive
88 | CCOc1ccccc1NC(=O)Cn1c(=O)n(-c2cccc(C)c2)c(=O)c2c1c1cc(OC)ccc1n2C | inactive
89 | Cc1oc2ccc(O)c(CN3CCC(C)CC3)c2c1C(=O)Nc1ccccc1 | inactive
90 | COc1ccc(C(C)=O)cc1CSc1nc2nc(C)cc(C)n2n1 | 39.8 µM (active)
91 | CCn1c(SCC(=O)NCc2ccco2)nnc1-c1ccc(N)cc1 | inactive
92 | CC(C)CNc1ncnc2c1nnn2C | inactive
93 | O=C1NC(=O)N(c2ccccc2)C(=O)/C1=C/c1ccc([N+](=O)[O-])s1 | 5.62 µM (active)
94 | O=C(c1cccc(Br)c1)N1CCN(Cc2cc(=O)n3nc(-c4ccccc4)sc3n2)CC1 | inactive
95 | Cn1c(-c2ccc(F)cc2)cnc1SCC(=O)NNC(=O)Cc1ccccc1 | inactive
96 | S=C(NCC1CCCO1)N1CCN(c2ccc(Cl)c(Cl)c2)CC1 (stereo not given) | inactive
97 | CC(C)(C)OC(=O)N1CCC(c2c(C(=O)NCCc3ccsc3)cnn2-c2ccc(F)cc2F)CC1 | inactive
98 | O=C(CCc1nc(CN2CCN(S(=O)(=O)c3ccc(Br)cc3)CC2)no1)N1CCCCC1 | inactive
99 | CCOc1cccc2c1N[C@@H](c1ccc(C(=O)O)cc1)[C@H]1CC=C[C@@H]21 | 7.08 µM (active)
100 | COc1ccc(CCNC2=CC(=O)CC(C)(C)C2)cc1 | inactive
